Experimental data published in PubChem BioAssay AID720518 (National Center for Advancing Translational Sciences (NCATS), 2013).
Results filed as inconclusive are left out. Where a call stands in place of a potency, no number is given. Calls of active or inactive are those of the source. The call rests on the fitted dose curve.

assay: qHTS for Inhibitors of Cell Surface uPA Generation: Wild-type Protective Antigen (WT-PrAg) Counterscreen for Cherry-picked Compounds; details: cells, WT protective antigen toxicity counterscreen; series mostly up to 115 µM

Compound | Potency
O=C(COc1ncnc2sccc12)Nc1cccc(S(=O)(=O)N2CCCC2)c1 | inactive
CN(/N=C/c1cc(Cl)cc(Cl)c1O)C(=S)NC(C)(C)C | inactive
N#Cc1cccc(NC(=O)Cn2cnc(S(=O)(=O)N3CCOCC3)c2)c1 | inactive
C[C@]12CCC(O)CC1CCC1C2CC[C@]2(C)C(c3cc(C(F)(F)F)n[nH]3)CCC12 (stereo not given in full) | inactive
O=C1CC(/C=C/c2ccc(Cl)cc2)=Nc2ccccc2N1 | inactive
C[C@H]1CN([C@@H](C)CO)C(=O)c2cc(NS(=O)(=O)c3ccc(Cl)cc3)ccc2O[C@@H]1CN(C)CC1CCCCC1 | inactive
COCCNC(=S)N(CCc1c(C)[nH]c2ccccc12)Cc1ccco1 | inactive
Cc1ccc(S(=O)(=O)N2CCOCC2)cc1NC(=O)CSc1nc(N)cc(N)n1 | inactive
O=C(c1cc(COc2c(F)cccc2F)on1)N1CCc2ccccc2C1 | inactive
O=C(Nn1cnnc1)c1ccc(Cl)cc1 | inactive
O=C(NCCCn1ccnc1)C(=O)NCC(c1cccnc1)N1CCN(c2ccc(F)cc2)CC1 (stereo not given) | inactive
CCC(C(=O)NCc1ccc(C)cc1)c1ccccc1 (stereo not given) | inactive
CCOC(=O)C1=CC[C@@H](c2cc3ccc(OC)cc3n2C)N(S(=O)(=O)c2ccc(C)cc2)[C@H]1C(=O)OCC | inactive
CC(=O)c1ccc(NC(=O)CN2CCN(c3ccccc3)CC2)cc1 | inactive
COc1cccc(-n2c(SCC(=O)Nc3cc(C)on3)nc3c([nH]c4ccccc43)c2=O)c1 | inactive
Cc1ccccc1S(=O)Cc1ccc(C(=O)N2CCN(C(=O)c3ccco3)CC2)o1 (stereo not given) | inactive
COc1cccc(CN(C)C(=O)c2cc(S(=O)(=O)N3CCCC3)ccc2C)c1OC | inactive
CC1C2=C(CC(C)(C)CC2=O)NC2=C1C(=O)CC(C)(C)C2 | inactive
Cc1c([N+](=O)[O-])c2ccc(O)cc2n1-c1ccccc1 | inactive
COc1ccccc1N1CCN(CC(=O)c2c(C)[nH]c3ccccc23)CC1 | inactive

Compound | Potency
Cc1ccc(NC(=O)c2ccc(=O)[nH]n2)cc1S(=O)(=O)Nc1ccccc1Cl | inactive
COc1ccc(S(=O)(=O)N2CCOCC2)cc1NC(=O)CN1C(=O)NC2(CCCC2)C1=O | inactive
CCNc1nc(Nc2ccc(C)c(Cl)c2)c2cnn(C)c2n1 | inactive
Cc1ccc(C(=O)COc2cc(O)c3c(=O)cc(-c4ccccc4)oc3c2)cc1 | inactive
COc1ccc(OC)c(S(=O)(=O)N2CCC(NC(=O)c3ccccc3)CC2)c1 | inactive
CCCCN(CC(=O)NCc1ccc(F)cc1)C(=O)c1ccco1 | inactive
Nc1nc2ccc(Br)cc2o1 | inactive
CCn1c(=O)cc(C(=O)OC)sc1=Nc1ccc(F)c(F)c1 | inactive
Cc1ccnc(NC(=O)CCNS(=O)(=O)c2ccc(C)c(C)c2)c1 | inactive
O=C(NCCS(=O)(=O)N1CCC2(CC1)OCCO2)c1ccc(F)cc1 | inactive
COc1ccc(CNC(=O)C2CCC(CNS(=O)(=O)c3ccc(C)cc3)CC2)cc1 (stereo not given) | inactive
COc1cc(CN2CCN(S(=O)(=O)c3ccccc3)CC2)cc(OC)c1OC | inactive
Cc1nc(NC(=O)COC(=O)CCc2ccccc2)c(Cl)cc1Cl | inactive
COc1ccc(CCNC(=O)CSc2nc(N)c3c(C)c(C)oc3n2)cc1OC | inactive
CC1=C(C(=O)OCc2ccccc2)C(c2cccc([N+](=O)[O-])c2)NC(=O)N1 (stereo not given) | inactive
Cc1ccc(Cl)cc1NC(=O)c1ccccc1OCC(=O)N1CCOCC1 | inactive
Cc1cccc(CCNC(=O)Cc2ccc(NC3=NC4CS(=O)(=O)CC4S3)cc2)c1 (stereo not given) | inactive
O=C(NCc1ccco1)/C(=C\c1cccs1)NC(=O)c1ccccc1 | inactive
Cc1cc(OC(C)C(=O)NCc2ccccn2)c2c(C)cc(=O)oc2c1 (stereo not given) | inactive
CCOc1cc(C(=S)N2CCOCC2)ccc1OC(=O)c1cccc(C)c1 | inactive
